Laboratory results: PubChem BioAssay (EPA / NIEHS)
“And” between values parts separate entries of the source, which are not always exact repeats. Identical values can stand only once. Results filed as inconclusive are left out. The source made the active and inactive calls. How the source made its calls, unless noted: active means hit-call score of the fitted dose curve at least 0.9, where 1 is the maximum; inactive means score below 0.9.

What was measured:
[1] = ATG_ISRE_CIS: Attagene CIS-FACTORIAL HepG2 Assay for human Interferon Regulatory Factor 1 (IRF1) binding to an Interferon-Stimulated Response Element (ISRE) (AID 2282948); conditions: HepG2 ISRE cis-reporter (Attagene), mRNA transcription readout; actives raise or lower the signal
Procedure, shortened: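 Multiplexed mRNA reporter readout in human liver HepG2 cells: cis-element-driven reporters transfected, compound added for 24 h, transcripts amplified, fluorescently labelled and sized by capillary electrophoresis; curve fitting bidirectional against DMSO.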

[2] = ATG_PBREM_CIS: Attagene CIS-FACTORIAL HepG2 Assay for human Phenobarbital-responsive Enhancer Module (PBREM) (AID 2282955); conditions: HepG2 PBREM cis-reporter, Attagene multiplexed transcription; actives raise or lower the signal
Procedure, shortened: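 HepG2, transient MRTU transfection, 24 h dosing; RNA → oligo(dT) RT → PCR → 6-FAM extension → HpaI → CE. Bidirectional fit vs DMSO.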

[3] = ATG_M_06_TRANS: Attagene TRANS-FACTORIAL HepG2 Assay for M06 Transcription Factor (Internal Marker) (AID 2282983; active means hit-call score of the fitted dose curve at least 0.9, where 1 is the maximum;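 further: reporter transcript level by RT-PCR then capillary electrophoresis fluorescence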); conditions: HepG2 Attagene TRANS M06 internal marker reporter
Procedure, shortened: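 Background control endpoint: reporter mRNA from transiently transfected HepG2 after 24 h dosing, detected by RT-PCR with capillary electrophoresis fluorescence. Analysed for gain versus DMSO.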

[4] = CCTE_Shafer_MEA_acute_spike_number: CCTE's Neural Acute Assay for Total Number of Spikes, Shafer Lab (AID 2284008);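 on AC50: curve fitted for decrease in spike count so AC50 reflects inhibitors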
Procedure, shortened: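 Read-out is the total spike count over 40 min, expressed as percent change from each well's own pre-treatment baseline and fitted in the loss direction against DMSO. Rat cortical neurons were exposed at 0.03-40 uM on DIV 13 or 15.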

[5] = CCTE_Shafer_MEA_acute_firing_rate_mean: CCTE's Neural Acute Assay for Mean Firing Rate, Shafer Lab (AID 2284009);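 further: analyzed for loss of signal so actives lower firing rate relative to DMSO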
Procedure, shortened: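 Spontaneous spiking of primary rat cortical networks, DIV 13/15, 37 C. Compound 0.03-40 uM, n ≥3 wells; 40 min baseline vs 40 min treated. Endpoint fitted in loss-of-signal direction against DMSO.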

[6] = CCTE_Shafer_MEA_acute_burst_number: CCTE's Neural Acute Assay for Single-Electrode Bursts, Shafer Lab (AID 2284013)
Procedure, shortened: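 Burst totals were derived with adaptive spike detection (8x rms threshold) on filtered signals from rat cortical cultures; change relative to pre-treatment baseline after 40-min compound exposure (0.03-40 uM) was fitted in the negative direction against DMSO.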

[7] = CCTE_Shafer_MEA_acute_burst_duration_mean: CCTE's Neural Acute Assay for Mean Burst Duration, Shafer Lab (AID 2284014);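 further: hits are decreases in mean burst duration relative to DMSO controls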
Procedure, shortened: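 Acute exposure of mature rat cortical networks (DIV 13 or 15) grown on microelectrode arrays to 0.03-40 uM compound. Mean burst duration compared with the 40-min pre-dose baseline over a 40-min post-dose recording at 37 C.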

[8] = CCTE_Shafer_MEA_acute_per_burst_spike_number_mean: CCTE's Neural Acute Assay for Average Number of Spikes Per Burst, Shafer Lab (AID 2284015);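 further: hits are decreases in mean spikes per burst versus baseline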
Procedure, shortened: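 Rat primary cortical neurons on 48-well MEAs (DIV 13 or 15) were treated with 0.03-40 uM compound at 37 C. Mean spikes per burst over 40 min were recorded before and after exposure and expressed as percent change from baseline, relative to DMSO.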

[9] = CCTE_Shafer_MEA_acute_interburst_interval_mean: CCTE's Neural Acute Assay for Mean Interburst Interval, Shafer Lab (AID 2284016);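 further: percent change of mean interburst interval versus each well's own pre-dose baseline; curves fitted for decrease in interburst interval relative to DMSO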
Procedure, shortened: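 Rat primary cortical neurons on 48-well MEAs at DIV 13 or 15 were exposed acutely to 0.03-40 uM. Spikes detected at 8x rms noise, 37 C. Mean interburst interval from 40 min recordings expressed as percent change from 40 min pre-treatment baseline.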

[10] = CCTE_Shafer_MEA_acute_burst_percentage_mean: CCTE's Neural Acute Assay for Percentage of Spikes in a Burst, Shafer Lab (AID 2284017);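 on AC50: curve fitted for loss of signal so potency reflects decreased burst percentage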
Procedure, shortened: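 Primary rat cortical neurons on 48-well MEA plates, treated on DIV 13 or 15 at 0.03-40 uM. Spikes detected at 8x rms noise at 37C; percent change from 40-min baseline to 40-min post-dose recording, fitted versus DMSO.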

[11] = CCTE_Shafer_MEA_acute_burst_percentage_std: CCTE's Neural Acute Assay for Standard Deviation of Burst Percentage, Shafer Lab (AID 2284018);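 further: fitted in the negative direction so actives lower burst percentage SD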
Procedure, shortened: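 Primary rat cortical neurons on 16-electrode MEA wells were recorded 40 min at baseline (DIV 13 or 15), then 40 min after compound (0.03-40 uM), at 37 C. Well value is SD across electrodes of spikes-in-bursts/total spikes; endpoint is percent change, DMSO-referenced.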

[12] = CCTE_Shafer_MEA_acute_per_network_burst_spike_number_mean: CCTE's Neural Acute Assay for Average Number of Spikes in a Network Burst, Shafer Lab (AID 2284019);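 on AC50: curve fitted for loss of signal so actives reduce spikes per network burst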
Procedure, shortened: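 Acute exposure of rat primary cortical networks (DIV 13/15) on MEAs; adaptive spike detection at 8x rms noise, 37 C. Percent change in spikes per network burst after 40 min with compound (0.03-40 uM), negative direction vs DMSO.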

[13] = CCTE_Shafer_MEA_acute_per_network_burst_spike_number_std: CCTE's Neural Acute Assay for Standard Deviation of Number of Spikes in a Network Burst, Shafer Lab (AID 2284020);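 further: fitted for decrease in spike-number SD versus DMSO so actives lower it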
Procedure, shortened: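 Acute MEA exposure, rat cortical neurons, 0.03-40 uM. Per-well % change versus own baseline; DMSO as negative control.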

[14] = read-out: Monokine induced gamma interferon (MIG), CXCL9 (gene 4283); assay: BSK_KF3CT_MIG: BioMAP Diversity Plus: KF3CT Assay for Monokine induced gamma interferon (MIG) Biomarker Activity (AID 2284248); conditions: primary human keratinocytes with fibroblasts
Procedure, shortened: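 KF3CT system: keratinocyte/fibroblast co-culture, 24 h post-dose, MIG by ELISA; activity vs DMSO, positive fitting direction.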

[15] = read-out: Plasminogen activator inhibitor-1 (PAI1), SERPINE1 (gene 5054); assay: BSK_KF3CT_PAI1: BioMAP Diversity Plus: KF3CT Assay for Plasminogen activator inhibitor-1 (PAI1) Biomarker Activity (AID 2284252); conditions: primary human keratinocytes with fibroblasts
Procedure, shortened: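 In this co-culture of primary human keratinocytes and foreskin fibroblasts, PAI-1 was measured by ELISA at 24 h and fitted upward from DMSO.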

[16] = read-out: Interleukin-8 (IL8), CXCL8 (gene 3576); assay: BSK_KF3CT_IL8: BioMAP Diversity Plus: KF3CT Assay for Interleukin-8 (IL8) Biomarker Activity (AID 2284254); conditions: primary human keratinocytes with fibroblasts
Procedure, shortened: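 Chemicals were added to co-cultured human keratinocytes and foreskin fibroblasts, incubated 24 h, then IL-8 was quantified by ELISA. Cytotoxicity was tracked by sulforhodamine B total-protein staining in parallel cultures.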

[17] = read-out: Interferon-inducible T-cell alpha chemoattractant (ITAC), CXCL11 (gene 6373); assay: BSK_BE3C_ITAC: BioMAP Diversity Plus: BE3C Assay for Interferon-inducible T-cell alpha chemoattractant (ITAC) Biomarker Activity (AID 2284279); conditions: primary human bronchial epithelial cells
Procedure, shortened: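 ELISA for I-TAC in primary human bronchial epithelial cultures 24 h post-treatment, fitted relative to DMSO baseline in positive direction. Cytotoxicity checked in parallel cultures by sulforhodamine B protein staining.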

[18] = read-out: Interleukin-8 (IL8), CXCL8 (gene 3576); assay: BSK_BE3C_IL8: BioMAP Diversity Plus: BE3C Assay for Interleukin-8 (IL8) Biomarker Activity (AID 2284280); conditions: primary human bronchial epithelial cells
Procedure, shortened: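 Measured at 24 h after treatment, IL-8 from human primary bronchial epithelial cells is determined by ELISA, and the response is modelled as increasing relative to DMSO negative control.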

[19] = read-out: Plasminogen activator inhibitor-1 (PAI1), SERPINE1 (gene 5054); assay: BSK_CASM3C_PAI1: BioMAP Diversity Plus: CASM3C Assay for Plasminogen activator inhibitor-1 (PAI1) Biomarker Activity (AID 2284284); conditions: primary human coronary artery smooth muscle cells;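 further: PAI-1 protein level measured by ELISA 24 h after dosing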
[20] = molecular target: human Thyroid Receptor alpha (THRa1), THRA (gene 7067) (UniProt P10827); assay: ATG_THRa1_TRANS: Attagene TRANS-FACTORIAL HepG2 Assay for human Thyroid Receptor alpha (THRa1) (AID 2283014; active means hit-call score of the fitted dose curve at least 0.9, where 1 is the maximum)
Procedure, shortened: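 Reporter transcript induction, read by capillary electrophoresis of 6-FAM-labelled RT-PCR products, reflects activity of a transfected THRa1-Gal4 fusion in HepG2 liver cells. Cells were dosed for 24 h; activity was fitted in the positive direction against DMSO.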

Measured: AC50

Sequence of human Thyroid Receptor alpha (THRa1), THRA (gene 7067) (P10827 whole entry, looked up, the tested form may be a part): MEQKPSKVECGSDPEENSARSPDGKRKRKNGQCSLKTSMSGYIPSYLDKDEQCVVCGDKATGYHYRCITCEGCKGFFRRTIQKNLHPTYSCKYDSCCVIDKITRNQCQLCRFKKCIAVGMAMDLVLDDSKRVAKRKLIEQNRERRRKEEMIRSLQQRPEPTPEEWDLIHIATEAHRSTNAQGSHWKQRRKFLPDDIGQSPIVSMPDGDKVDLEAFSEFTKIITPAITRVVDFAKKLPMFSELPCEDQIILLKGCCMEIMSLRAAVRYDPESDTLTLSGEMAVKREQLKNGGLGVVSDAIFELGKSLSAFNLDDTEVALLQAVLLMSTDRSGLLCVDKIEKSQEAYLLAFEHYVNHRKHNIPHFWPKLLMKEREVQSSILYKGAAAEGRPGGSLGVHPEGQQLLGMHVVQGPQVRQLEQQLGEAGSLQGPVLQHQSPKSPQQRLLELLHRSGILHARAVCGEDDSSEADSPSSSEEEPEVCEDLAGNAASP

C[Si](C)(C)O[Si](C)(C)O[Si](C)(C)C
inactive: [1] | [2] | [3]

COc1cc(CNC(=O)CCCC/C=C/C(C)C)ccc1O
active: [10] 4250 nM | [11] 8500 nM
inactive: [4] | [5] | [6] | [7] | [8] | [9] | [12] | [13] | [14] | [15] | [16] | [17] | [18] | [19]

CC[N+](CC)(CC(=O)Nc1c(C)cccc1C)Cc1ccccc1
inactive: [1]

CCCN[C@H]1CCc2nc(N)sc2C1
inactive: [1] | [2]

COc1ccc2ccccc2c1
inactive: [1] | [3] | [20]

CCCCCC[C@@H](O)C/C=C\CCCCCCCC(=O)O
inactive: [1] | [2] | [3] | [20]

O=[N+]([O-])c1cc(S(=O)(=O)Nc2ccccc2)ccc1Nc1ccccc1
active: [4] 2980 nM | [5] 2980 nM | [10] 25100 nM | [11] 15000 nM | [12] 1260 nM | [13] 1220 nM | [14] 33.7 µM and 31.5 µM | [15] 25.9 µM and 16.2 µM | [16] 15.3 µM and 10.8 µM | [17] 28.7 µM and 29.5 µM | [18] 20 µM and 7.26 µM
inactive: [6] | [7] | [8] | [9] | [19]

CCCCCCCCCC/C=C/C1CC(=O)OC1=O (configuration not stated)
inactive: [1] | [2] | [3]

Oc1cccc2ccccc12
inactive: [2] | [3] | [20]

OC(C(F)(F)F)(C(F)(F)F)C(O)(C(F)(F)F)C(F)(F)F
inactive: [16] | [19]
active: [14] 45.2 µM and 54.8 µM | [15] 36.1 µM and 25.2 µM | [17] 47.3 µM and 46.1 µM | [18] 12.3 µM and 11.5 µM

O=S(=O)(O)c1cccc2ccccc12
inactive: [3] | [20]

CCCCC(CC)COC(=O)C=Cc1ccc(OC)cc1 (configuration not stated)
inactive: [14] | [15] | [16] | [17] | [18] | [19]

Cc1c(C(N)=O)cc([N+](=O)[O-])cc1[N+](=O)[O-]
inactive: [6] | [7] | [8] | [9] | [10] | [11] | [12] | [13] | [14] | [15] | [16] | [18] | [19]
active: [4] 3 nM | [5] 3.2 nM | [17] 32.7 µM and 30.5 µM

CCCCCCOC(=O)CCCCCCCC(=O)OCCCCCC
inactive: [2] | [3] | [20]

COc1ccccc1OCC(O)CO (configuration not stated)
inactive: [1] | [20]

COc1ccc(C(=O)c2ccccc2O)c(O)c1
active: [4] 21.5 nM | [5] 5.33 nM | [6] 3 nM
inactive: [7] | [8] | [9] | [10] | [11] | [12] | [13] | [14] | [15] | [16] | [17] | [18] | [19]
